Data as given in PubChem BioAssay (NCATS).
Records with an inconclusive call do not appear. Values without a mark were called inactive. Active and inactive are the calls of the source. Calls come from the whole dose curve; as a rule, active = well fitted inhibition curve with a large enough effect; inconclusive = small, poorly fitted or top-dose-only effect; inactive = no such curve, though single readings can be large or run the other way.

These compounds were tested against Cytochrome P450 3A7 (Homo sapiens) (UniProt P24462) (assay: Cytochrome P450 family 3 subfamily A member 7 (CYP3A7) small molecule antagonists: luciferase biochemical qHTS assay (AID 1963596; note: nearly all actives have a fitted effect of over 40% in size)). Conditions: P450-Glo CYP3A7 enzyme luminescence, 1 h; series mostly up to 57.4 µM; activity change, negative = inhibition: at the top concentration.
Chain of Cytochrome P450 3A7 (Homo sapiens) (P24462 whole entry, looked up): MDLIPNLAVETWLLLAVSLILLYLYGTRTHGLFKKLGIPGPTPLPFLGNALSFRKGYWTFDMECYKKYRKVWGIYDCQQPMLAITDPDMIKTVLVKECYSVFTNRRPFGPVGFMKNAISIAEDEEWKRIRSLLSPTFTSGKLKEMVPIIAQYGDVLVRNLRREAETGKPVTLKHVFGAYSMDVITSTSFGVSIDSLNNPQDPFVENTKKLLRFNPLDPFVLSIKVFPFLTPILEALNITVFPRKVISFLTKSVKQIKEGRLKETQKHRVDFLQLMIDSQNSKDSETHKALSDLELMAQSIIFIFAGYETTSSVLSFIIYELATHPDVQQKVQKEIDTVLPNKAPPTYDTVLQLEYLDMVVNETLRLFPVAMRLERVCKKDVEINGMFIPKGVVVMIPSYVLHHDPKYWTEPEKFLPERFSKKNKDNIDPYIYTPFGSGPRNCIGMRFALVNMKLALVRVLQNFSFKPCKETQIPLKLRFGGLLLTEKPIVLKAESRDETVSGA
How it was run: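 P450-Glo luminescent assay: CYP3A7 enzyme converts a proluciferin substrate to luciferin, detected by luciferase reagent; light proportional to activity. Compounds in DMSO preincubated 10 min with enzyme-substrate mix at room temperature, then NADPH regeneration added for 1 h.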
% is set by controls: 0 for no effect and ±100 for the full control effect; potency is the fitted concentration of half-maximal effect.

| Compound | activity change, negative = inhibition | Potency |
| --- | --- | --- |
| C=CC(=O)Nc1cc2c(Nc3ccc(F)c(Cl)c3)ncnc2cc1OCCCN1CCOCC1 | -23.8% |  |
| Oc1c(Cl)cc(Cl)c2cccnc12 | -12.8% |  |
| CC[N+](CC)(CC)CCOc1cccc(OCC[N+](CC)(CC)CC)c1OCC[N+](CC)(CC)CC | -15% |  |
| C#CCN[C@@H]1CCc2ccccc21 | -0.279% |  |
| Fc1cc(-c2cccc3ncc(-c4cnn(C5CCNCC5)c4)nc23)cc(F)c1CN1CCOCC1 | 0% |  |
| O=C1CSC(=O)N1C(CCc1ccncc1)COc1ccc(-c2cccc([N+](=O)[O-])c2)cc1 (centres undefined) |  | 1.34 µM (active) |
| NC(=O)c1cccc2cn(-c3ccc([C@@H]4CCCNC4)cc3)nc12 | -19.7% |  |
| C1COC(NC(C2CC2)C2CC2)=N1 | -18.4% |  |
| COc1cc2c(cc1OC)CN(CCc1ccc(NC(=O)c3cc(OC)c(OC)cc3NC(=O)c3cnc4ccccc4c3)cc1)CC2 | 0% |  |
| CCCCOc1c(C(=O)c2c(F)cc(C)cc2F)cnc2n[nH]cc12 | -18.8% |  |
| CC(C)CC(=O)Nc1n[nH]c2c1CN(C(=O)C1CCN(C)CC1)C2(C)C |  | inactive |
| Cc1nc2n(c(=O)c1CCN1CCC(c3noc4cc(F)ccc34)CC1)CCCC2 | -0.445% |  |
| CCn1cc(C(=O)O)c(=O)c2cc(F)c(N3CCNCC3)cc21 | 6.4% |  |
| CNC1CCCN(c2c(F)cc3c(=O)c(C(=O)O)cn(C4CC4)c3c2OC)C1 (centres undefined) | -0.493% |  |
| Clc1ccc(C2(c3ccc(-c4cn[nH]c4)cc3)CCNCC2)cc1 |  | 12.6 µM (active) |
| CC(=O)N(O)CCCCCNC(=O)CCC(=O)N(O)CCCCCNC(=O)CCC(=O)N(O)CCCCCN | -0.836% |  |
| CO[C@@H]1COCC[C@@H]1N[C@@H]1CC[C@@](C(=O)N2CCc3ncc(C(F)(F)F)cc3C2)(C(C)C)C1 | -4.22% |  |
| Cc1cnc(CNC(=O)c2c(=O)c3ccc(N4CCCN(C)CC4)nc3n3c2sc2ccccc23)cn1 | -0.698% |  |
| Nc1cc(C(Cl)=C(Cl)Cl)c(S(N)(=O)=O)cc1S(N)(=O)=O | -23.6% |  |
| CCOC(=O)C1=C(N)Oc2ccc(Br)cc2C1C(C#N)C(=O)OCC (centres undefined) | -22.7% |  |
| Cc1cnc(Nc2ccc(N3CCN(C)CC3)cc2)nc1Nc1cccc(S(=O)(=O)NC(C)(C)C)c1 | 0% |  |
| N=c1nc(N2CCCCC2)cc(N)n1O | -10.5% |  |
| CCOC(=O)c1ncn2c1CN(C)C(=O)c1cc(F)ccc1-2 |  | inactive |
| CCCn1c(=O)c2[nH]c(-c3cnn(Cc4cccc(C(F)(F)F)c4)c3)nc2n(CC)c1=O | -9.31% |  |
